Test systems include NCI-H23 lung; NCI-H226 lung; NCI-H322M lung; HOP-62 NSCLC; NCI-H460 lung; HOP-92 NSCLC; NCI-H522 lung; A549/ATCC NSCLC; 786-0 renal; COLO 205 colon; DU-145 prostate; MALME-3M melanoma; MDA-MB-231 breast; RXF 393 renal; SF-268 CNS; SF-295 CNS; SF-539 CNS; UACC-257 melanoma; M14 melanoma.
Holding throughout (experiment): NCI-60 one-dose screen, 48 h (100 = growth as untreated, 0 = no growth, -100 = all killed)
What all share (details): 10 µM

Results on eight compounds are retold here after PubChem BioAssay (NCI).

The structures appear in SMILES notation. About 83,000 compounds went through this panel and 20% of them were active in at least one assay; those are over-represented in the sample as a whole.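 Method: cells in 96-well plates; compound added at one concentration; 48 h incubation; percent growth measured; values under 10 scored active.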 Values without a mark were called inactive. Activity calls are given as the source filed them.

With `CC(=O)c1ccc(NC(=O)NCn2c(=O)[nH]c3ccccc3c2=O)cc1`, the growth in the assay with NCI-H23 lung is 103%; in the assay on NCI-H226 lung, 87.3%; in the assay on NCI-H322M lung it was 93.8%; in the assay on HOP-62 NSCLC, 96.3%; with NCI-H460 lung, 112%; with HOP-92 NSCLC, 79.5%. In addition, the growth is 90.2% in the assay with NCI-H522 lung; 97.7% in the assay on A549/ATCC NSCLC; 102% with 786-0 renal; 109% in the assay with COLO 205 colon; 104% with DU-145 prostate; 93.2% in the assay with MALME-3M melanoma. Besides, the growth with MDA-MB-231 breast was 95.1%; with RXF 393 renal, 97.4%; in the assay with SF-268 CNS, 128%; in the assay with SF-295 CNS, 92.7%; in the assay on SF-539 CNS it was 90.6%; in the assay on UACC-257 melanoma it was 98.6%. The growth with M14 melanoma is 110%.
As to `COc1ccc(-c2nc(S(=O)(=O)c3ccc(C)cc3)c(S(C)(=O)=O)o2)cc1`, the growth with NCI-H23 lung is -78.1% (active); in the assay with NCI-H226 lung, 72.1%; in the assay with NCI-H322M lung it was 89.6%; in the assay on HOP-62 NSCLC, 84%; with NCI-H460 lung it was 4.05% (active); in the assay on HOP-92 NSCLC it was -75% (active). The growth in the assay on NCI-H522 lung is -96.6% (active); in the assay on A549/ATCC NSCLC, 81.2%; in the assay with 786-0 renal, -33.4% (active); with COLO 205 colon, -88.7% (active); in the assay on DU-145 prostate, -99.1% (active); in the assay on MALME-3M melanoma it was -95.5% (active). The growth in the assay on MDA-MB-231 breast is -92.4% (active); in the assay on RXF 393 renal, -95.1% (active); in the assay on SF-268 CNS, -37% (active); in the assay on SF-295 CNS it was 78.4%; with SF-539 CNS, -100% (active); in the assay with UACC-257 melanoma it was -84.6% (active). For the same compound, in the assay on M14 melanoma, the growth was -31.9% (active).
Regarding `CC(=O)Nc1nc(-c2ccc(N3CCN(C)CC3)c(NS(=O)(=O)c3cccc4c(N(C)C)cccc34)c2)cs1`, the growth in the assay with NCI-H23 lung was 58.1%; in the assay with NCI-H226 lung, 75.5%; in the assay with NCI-H322M lung, 64.7%; in the assay with HOP-62 NSCLC, 69.7%; in the assay on NCI-H460 lung it was 58.9%; with HOP-92 NSCLC it was 50.6%. Besides, the growth in the assay on NCI-H522 lung is 59.6%; in the assay with A549/ATCC NSCLC, 71.3%; in the assay with 786-0 renal, 34.4%; in the assay with COLO 205 colon, 47.4%; with DU-145 prostate it was 76.2%; in the assay on MALME-3M melanoma it was -35.6% (active). Besides, the growth was 65% in the assay with MDA-MB-231 breast; 19.6% with RXF 393 renal; 78.5% in the assay with SF-268 CNS; -58.7% (active) in the assay with SF-295 CNS; 16% in the assay with SF-539 CNS; -6.28% (active) with UACC-257 melanoma. Besides, the growth in the assay with M14 melanoma was -57.5% (active).
For `O=c1[nH][nH]c(Nc2ccccc2)c1N=Nc1ccc(F)cc1`, the growth in the assay on NCI-H23 lung was 102%; with NCI-H226 lung it was 84.4%; with NCI-H322M lung, 83.5%; with HOP-62 NSCLC, 119%; in the assay on NCI-H460 lung, 101%; with HOP-92 NSCLC, 71.2%. Further, the growth in the assay on NCI-H522 lung was 75.1%; with A549/ATCC NSCLC it was 84.8%; in the assay on 786-0 renal, 91.3%; in the assay with COLO 205 colon, 107%; in the assay with DU-145 prostate, 102%; with MALME-3M melanoma, 116%. Moreover, the growth with MDA-MB-231 breast was 86.6%; with RXF 393 renal, 83.1%; with SF-268 CNS, 81.5%; with SF-295 CNS, 111%; in the assay on SF-539 CNS, 92.8%; with UACC-257 melanoma, 127%. Also, in the assay on M14 melanoma, the growth is 107%.
On to `COc1ccc(-c2nc(S(=O)(=O)c3ccc(C)cc3)c(S(=O)(=O)CC(=O)N(C)Cc3ccccc3)o2)cc1`, for which the growth is 44% in the assay with NCI-H23 lung; 78.7% in the assay with NCI-H226 lung; 93.1% in the assay on NCI-H322M lung; 82.1% in the assay on HOP-62 NSCLC; 82.6% in the assay with NCI-H460 lung; 27.2% with HOP-92 NSCLC. Besides, the growth in the assay on NCI-H522 lung was -1.9% (active); in the assay on A549/ATCC NSCLC, 84.9%; with 786-0 renal, 22.2%; with COLO 205 colon, 45.9%; with DU-145 prostate, 35.5%; in the assay with MALME-3M melanoma, 16.7%. The growth is 2.89% (active) in the assay on MDA-MB-231 breast; -54.4% (active) in the assay with RXF 393 renal; 64.8% with SF-268 CNS; 78.5% in the assay with SF-295 CNS; 36.8% with SF-539 CNS; 67.9% in the assay with UACC-257 melanoma. In addition, the growth in the assay on M14 melanoma is 35.7%.
Turning to `Cc1ccc(-c2nc3ccc(C(=O)N=Nc4c(O)[nH]c5ccc([N+](=O)[O-])cc45)cc3[nH]2)cc1`, the growth is 64.6% in the assay on NCI-H23 lung; 45.4% in the assay with NCI-H226 lung; 105% in the assay on NCI-H322M lung; 88.5% in the assay on HOP-62 NSCLC; 103% in the assay with NCI-H460 lung; 44.3% in the assay on HOP-92 NSCLC. The growth was 78.3% in the assay on NCI-H522 lung; 98% in the assay with A549/ATCC NSCLC; 85.2% in the assay with 786-0 renal; 70.9% in the assay with COLO 205 colon; 47.8% in the assay on DU-145 prostate; 57.5% in the assay with MALME-3M melanoma. The growth in the assay on MDA-MB-231 breast was 66.9%; with RXF 393 renal it was 83.5%; in the assay on SF-268 CNS, 60.1%; in the assay on SF-295 CNS, 93.5%; with SF-539 CNS it was 52.7%; with UACC-257 melanoma, 84.8%. Besides, in the assay with M14 melanoma, the growth is 73.8%.
As for `C=C1CC[C@H](C(=C)C)[C@H]2C=C(C)C(=O)C3=C(C(=O)[C@@](C)(O)C3)[C@H]12`, the growth in the assay with NCI-H23 lung was -63.9% (active); with NCI-H226 lung, -57.8% (active); with NCI-H322M lung, -96.9% (active); in the assay with HOP-62 NSCLC, -72.7% (active); with NCI-H460 lung it was -45.6% (active); in the assay with HOP-92 NSCLC it was -90.8% (active). In addition, the growth with NCI-H522 lung is -88.6% (active); in the assay with A549/ATCC NSCLC it was -50.4% (active); with 786-0 renal, 2.21% (active); with COLO 205 colon, -88.7% (active); in the assay on DU-145 prostate, -45.4% (active); with MALME-3M melanoma, -79.1% (active). The growth was -70.1% (active) in the assay with MDA-MB-231 breast; -82.7% (active) in the assay on RXF 393 renal; -50.1% (active) in the assay with SF-268 CNS; -86.4% (active) with SF-295 CNS; -98.4% (active) in the assay with SF-539 CNS; -97.3% (active) with UACC-257 melanoma.
On to `O=C(Nc1ccccc1)Nc1nc2ccccc2s1`, for which the growth in the assay on NCI-H23 lung is 78.5%; with NCI-H226 lung, 72.1%; with NCI-H322M lung it was 84.4%; in the assay with HOP-62 NSCLC, 77.2%; in the assay with NCI-H460 lung it was 95.3%; in the assay with HOP-92 NSCLC, 77.8%. Besides, the growth in the assay on NCI-H522 lung is 72.3%; in the assay with A549/ATCC NSCLC, 89.5%; in the assay on 786-0 renal it was 102%; with COLO 205 colon, 50.8%; with DU-145 prostate, 104%; in the assay with MALME-3M melanoma, -10.2% (active). Besides, the growth with MDA-MB-231 breast is 79.5%; with RXF 393 renal, 110%; in the assay on SF-268 CNS it was 111%; in the assay on SF-295 CNS it was 82.3%; with SF-539 CNS it was 88.6%; in the assay on UACC-257 melanoma, 20.8%. The growth in the assay on M14 melanoma is 78.8%.
